Test results: PubChem BioAssay

biological target: Torsin-1A-interacting protein 2 (Homo sapiens) (UniProt Q8NFQ8); assay: LULL1 binders on small-molecule microarray, primary screen, cell lysate, human LULL1 lysate, 635/667 nm fluorescence (AID 1092); settings: hLULL1 lysate binding, 635 nm fluorescence, higher = more signal;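 note: score merges per-feature 667 nm fluorescence with signal-to-noise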
Sequence (Q8NFQ8 whole entry, looked up): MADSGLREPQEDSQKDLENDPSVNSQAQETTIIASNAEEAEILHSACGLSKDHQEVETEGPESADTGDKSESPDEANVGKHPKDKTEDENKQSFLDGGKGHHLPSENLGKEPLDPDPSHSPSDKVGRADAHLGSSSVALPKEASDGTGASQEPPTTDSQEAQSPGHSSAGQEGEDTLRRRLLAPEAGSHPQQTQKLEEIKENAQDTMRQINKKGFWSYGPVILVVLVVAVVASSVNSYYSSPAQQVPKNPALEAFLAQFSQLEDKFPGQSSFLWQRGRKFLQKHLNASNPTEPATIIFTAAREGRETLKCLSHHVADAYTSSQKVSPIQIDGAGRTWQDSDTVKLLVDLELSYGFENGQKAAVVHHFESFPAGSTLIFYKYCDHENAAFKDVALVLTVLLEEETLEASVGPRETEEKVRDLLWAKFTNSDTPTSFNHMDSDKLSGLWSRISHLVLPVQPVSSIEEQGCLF

Compared with `COc1ccc(NC(=O)O[C@H]2[C@H](OC(=O)c3cc4ccccc4[nH]3)[C@@H](OC(=O)c3cc4ccccc4[nH]3)[C@@H](OC)O[C@@H]2CO)cc1`, `COCCOC(=O)N1C(=O)[C@@]2(c3cc(C#CCCO)ccc31)[C@H](c1ccc(OCCO)cc1)N1[C@H](c3ccccc3)[C@H](c3ccccc3)OC(=O)[C@H]1[C@@H]2C(N)=O` is higher in composite z-score: 1.54 for the first, 2.78 for the second.

Compared with `C=C(CCCC)C(=O)CC[C@H](OC(=O)c1cccnc1)c1ccc(OCCO)cc1`, `C=C(CCCC)/C(=C/C[C@H](OC(C)=O)c1ccccc1OCCO)c1cnc2ccccc2c1` is higher in composite z-score: 0.434 for the first, 1.15 for the second.

First: C=CCN1C(=O)[C@]2(Cc3ccccc3)N=C(c3ccc(OCCCO)cc3)O[C@@H]2c2ccccc21
Second: C=CCN1Cc2ccccc2[C@@H]2OC(c3ccc(OCCCO)cc3)=N[C@]2(CCS(=O)(=O)c2ccccc2)C1=O
The composite z-score of the first is lower: 3.13 for the first, 3.35 for the second.

Compared with `CC(=O)NCCCC[C@@H]1NC(=O)[C@H]2C[C@@H](C(=O)NCCCCCNC(=O)CS)[C@@H](c3ccc(O)cc3)N2C1=O`, `NCCCCCCNC(=O)[C@H]1C[C@H]2C(=O)N[C@@H](Cc3ccccc3)C(=O)N2[C@H]1c1cccc(OCCO)c1` is lower in composite z-score: 1.69 for the first, 1.66 for the second.

Compared with `C=CCC(OC(C)=O)[C@@H]1[C@@H](N(Cc2cc3ccccc3o2)C(=O)Cc2ccc(OC)cc2)c2cc(OCCCO)ccc2N1C(=O)c1ccc2ccccc2c1` (stereo not given in full), `C=CCC(OC(C)=O)[C@@H]1[C@@H](N(Cc2ccc(-c3cccc(C(F)(F)F)c3)o2)C(=O)c2cccc3ccccc23)c2cc(OCCCO)ccc2N1C(=O)Cc1ccc2ccccc2c1` (stereo not given in full) is higher in composite z-score: -0.266 for the first, 0.878 for the second.

Going from `CC(c1ccccc1)C(O)C1C=CC2C(=O)N(c3ccccc3)C(=O)C2N1Nc1ccccc1` (stereo not given) to `CN1C(=O)C2C=CC(C(O)C=Cc3ccc([N+](=O)[O-])cc3)N(Nc3ccccc3)C2C1=O` (stereo not given), the composite z-score falls from 3.62 to 1.62.

Going from `COc1ccc([C@H]2C[C@H]3C(Br)=C[C@@]2(CO)C(=O)[C@]32CO2)cc1` to `CC(=O)Nc1cc(Br)ccc1C(=O)NCc1ccccc1`, the composite z-score rises from -0.274 to 2.06.

Compared with `CCCCN1CC=CC23O[C@@H]4/C=C\CCCOC(=O)C4[C@H]2C(=O)N(CCCCCO)[C@@H]3C1=O` (stereo not given in full), `O=C1OCCC=C[C@H]2OC34C=CCN(CCN5CCOCC5)C(=O)[C@H]3N(CCCCCO)C(=O)[C@@H]4C12` (stereo not given in full) is higher in composite z-score: -0.42 for the first, 3.34 for the second.

Going from `COc1ccc([Si](C)(C)[C@@H]2[C@@H](CCn3cc(CCO)nn3)O[C@]3(C(=O)N(Cc4cccc(N5C(=O)c6cccc7cccc5c67)c4)c4ccccc43)[C@H]2C)cc1` to `COc1ccc([Si](C)(C)[C@@H]2[C@@H](CCn3cc([C@H](O)c4ccccc4)nn3)O[C@]3(C(=O)N(Cc4cccc(N5CCC5=O)c4)c4ccccc43)[C@H]2C)cc1`, the composite z-score falls from 1.76 to 0.167.

First: CCCCCN1CC=CC23O[C@@H]4C=CCOC(=O)[C@@H]4[C@H]2C(=O)N(C(C)CO)[C@@H]3C1=O (stereo not given in full)
Second: CC(C)CN1C(=O)[C@@]2(c3ccc([N+](=O)[O-])cc3)CC(=O)N(C3CCCCC3)[C@@H]2c2ccc(CO)cc21
The composite z-score of the first is lower: -0.952 for the first, -0.709 for the second.

Going from `CCOC(=O)C1=C[C@@H](C(C)C)N(S(=O)(=O)c2ccc(C)cc2)[C@H]1c1ccccc1F` to `CC(C)NC(=O)[C@@H]1c2ccccc2C(=O)N(C(C)C)[C@H]1c1ccc(CO)cc1`, the composite z-score rises from 2.8 to 2.99.

First: CS(=O)(=O)CCOC(=O)C1=CC(CCCO)=CC(C2CC2)N(Cc2cc3c(cc2Br)OCO3)C=C1C(=O)OCCS(C)(=O)=O (stereo not given)
Second: COC(=O)[C@@]1(Cc2ccc(OC)cc2)[C@H]2c3cc(C(=O)N4CCCC4)n(CCc4ccc(O)c(O)c4)c3C[C@H]2CN1C(=O)c1ccccc1
The composite z-score of the first is lower: 1.84 for the first, 3.62 for the second.

Compared with `Cc1c(NC(=O)/C(C#N)=C/c2cccc([N+](=O)[O-])c2)c(=O)n(-c2ccccc2)n1C`, `COC(=O)[C@@]1(CCC(=O)OC(C)(C)C)N=C(c2ccc(OCCCO)cc2)O[C@H]1c1ccccc1` is lower in composite z-score: 1.92 for the first, 1.29 for the second.

Compared with `C=CCNC(=O)[C@@H]1[C@H]2C(=O)O[C@H](c3ccccc3)[C@H](c3ccccc3)N2[C@H](c2ccc(OCCO)cc2)[C@@]12C(=O)N(C(=O)OCCOC)c1ccc(C#CCC(C(=O)OC)C(=O)OC)cc12`, `COCCOC(=O)N1C(=O)[C@@]2(c3cc(C#CC4=CCCCC4)ccc31)[C@H](c1ccc(OCCO)cc1)N1[C@H](c3ccccc3)[C@H](c3ccccc3)OC(=O)[C@H]1[C@@H]2C(=O)N1CCc2cc(OC)c(OC)cc2C1` is lower in composite z-score: 2.39 for the first, 1.94 for the second.

First: C#CCN1[C@H](/C=C/C2CC2)[C@H](Cc2ccccc2)OC(=O)[C@@H]1Cc1ccccc1
Second: O=C(NC1CC1)[C@@H]1c2ccccc2C(=O)N(C2Cc3ccccc3C2)[C@H]1c1ccc(CO)cc1
The composite z-score of the first is lower: 0.613 for the first, 3.1 for the second.

Going from `COc1ccccc1CN1C(=O)c2ccccc2[C@@]2(Cc3ccccc3N(CCCN(C)C)C2=O)[C@@H]1c1ccc(CO)cc1` to `O=C(NCCN1CCOCC1)[C@@H]1c2ccccc2C(=O)N(Cc2cc(C(F)(F)F)cc(C(F)(F)F)c2)[C@H]1c1ccc(CO)cc1`, the composite z-score rises from 0.425 to 2.37.

First: O=C(O)[C@@]1(CCS(=O)(=O)c2ccccc2)N=C(c2ccc(OCCCO)cc2)O[C@H]1c1ccccc1
Second: C=CCN(Cc1ccccc1)C(=O)C(c1cccs1)N(C(=O)/C=C\C(=O)O)c1ccc(CCOCCO)cc1 (stereo not given)
The composite z-score of the first is higher: 3.46 for the first, -0.288 for the second.

`Cc1ccc(S[C@]2(C(=O)NCC(C)C)CC(=O)N(Cc3cc(C(F)(F)F)cc(C(F)(F)F)c3)[C@@H]2c2ccc(CO)cc2)cc1` showed a composite z-score of 0.472.
